HCV inh: inhibitors of hepatitis C virus infection | Huh7.5.1 HCVcc-Cre infection, luciferase reporter, 44 h | Potency, µM (top dose mostly 41.8 µM), actives largely listed as inhibitors | 3.4% of 340,000 active
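Infectious HCVcc-Cre (~0.5 moi) was added to cells just after compound, with cells seeded 4 h earlier at 1,000 per well. Luciferase activity after 44 h culture reported infection; substrate was incubated 15 min at room temperature before reading.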
Pf growth 96h: inhibits malaria parasite growth, 96 h | 6.9% of 320,000 active | Potency, µM (doses to about 28.7 µM), actives largely listed as inhibitors | P. falciparum luciferase reporter growth, 96 h
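Readout is luminescence from an integrated firefly luciferase in P. falciparum. Red cells, 2% hematocrit and 0.05% parasitemia final, were cultured with compound through two parasite generations (96 hours) at 37 C, 5% CO2.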
AMA1 RON2 block: inhibitors of Plasmodium falciparum AMA1-RON2 interaction; AlphaScreen AMA1-biotinylated RON2 peptide binding; Potency, µM (titrated, usually from 58.2 µM), usual class: inhibitors; 0.2% of 360,000 active; AID 720542; note: nearly all actives have a fitted effect of over 45% in size
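AMA1 (3D7) with his tag at 25 nM final met compounds first, then biotinylated RON2 peptide at 25 nM; detection used donor plus acceptor beads, 10 µg/mL apiece, read by AlphaScreen after 30 min at room temperature.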
Pf growth 48h: inhibits P. falciparum growth in the first generation, 48 h; AID 504832; 5.9% of 310,000 active; P. falciparum luciferase growth in erythrocytes, 48 h; Potency, µM (series often up to 28.7 µM), actives largely listed as inhibitors
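Firefly luciferase activity from engineered P. falciparum reports growth; inhibitors lower the luminescent signal. Cultures contained 2% hematocrit erythrocytes at 0.1% final parasitemia.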
Numbers stand for hits; . = inactive; ? = inconclusive; / = no result given; [ ] = remark or other dose. This is a sample that favours compounds with a hit; in the whole collection about 11% have one here. Calls come from the whole dose curve; as a rule, active = well fitted curve in the direction sought with a large enough effect; inconclusive = small, poorly fitted or top-dose-only effect, or another doubt; inactive = no such curve, though single readings can be large; an effect the other way counts as inactive or inconclusive.

SMILES	HCV inh	Pf growth 96h	AMA1 RON2 block	Pf growth 48h
Cc1ccc(OCC(=O)NNC(=S)NC(=O)C2CCCCC2)c(C)c1	?	?	.	.
COc1ccc(C2=NOC(CNC(N)=S)C2)cc1 (stereo not given)	.	2.6µM	.	.
O=[N+]([O-])c1ccc2c(c1)ncn2CCc1ccccc1	.	0.522µM	.	?
CCC1CCCCN1S(=O)(=O)c1ccc(NC(=O)c2snnc2C)cc1 (stereo not given)	?	.	.	?
CCN(CC)C(=O)c1sc(N)c(C(=O)OC(C)C)c1C	.	.	.	?
Cc1c(C(=O)NCc2ccccc2CN2CCCC2)oc2c(F)cccc12	.	?	.	13µM
COc1cc2ncnc(NCCc3ccccc3)c2cc1OC	11.2µM	?	.	10.4µM
CCOC(=O)c1c(C)oc(=O)c(CC)c1O	/	/	.	/
O=[N+]([O-])c1cccc(NC(=S)Nc2nc(-c3ccc(Cl)cc3Cl)cs2)c1	/	.	/	5.9µM
O=C(Nc1nc2ccc(F)cc2s1)C1CCN(S(=O)(=O)c2cc([N+](=O)[O-])ccc2Cl)CC1	31.6µM	?	.	?
O=C(CSc1ccc(-c2ccccn2)nn1)Nc1ccc(F)c(F)c1	10µM	.	.	.
O=C1[C@@H]2Cc3c([nH]c4ccccc34)C(c3ccc([N+](=O)[O-])cc3)N2C(=O)CN1C1CC1 (stereo not given in full)	?	?	.	.[0.00184 µM]
CN(C)S(=O)(=O)c1ccc(C(=O)NCc2nnc(SCC(=O)Nc3ccc(F)cc3)n2-c2ccc(F)cc2)cc1	?	?	.	?
CC1(C)CC(=O)C2=C(C1)O[C@@]1(c3ccsc3)Cc3cc(C#N)ccc3C2O1	/	?	/	1.51µM
COc1ccc(C2/C(=C(/O)c3ccccc3)C(=O)C(=O)N2c2ccccn2)c(OC)c1 (stereo not given)	.	.	.	.
CCCCCCSc1ccc(-c2nc3ccc(C)cn3c2NCc2ccccc2)cc1OC	.	4.65µM	.	5.22µM
COC(=O)C1=C(N)Oc2cc(C)n(CCCn3ccnc3)c(=O)c2C1c1cccc(Cl)c1 (stereo not given)	.	/	.	5.9µM
COc1ccc(-c2cc3nc(C4CCN(C(=O)OC(C)(C)C)CC4)c(C(=O)O)cn3n2)cc1	.	.	.	1.3µM
COc1ccccc1NCCC(=O)OCC(=O)Nc1ccccc1F	.	/	.[11.6 µM]	/
Cn1cnc(S(=O)(=O)N2CCCCC2c2cc(C(=O)Nc3cccc4c3CCCC4)no2)c1 (stereo not given)	/	/	.	/
CCOC(=O)C1=C(C)Nc2nc(SCC(=O)OC)nn2C1c1cc(F)cc(F)c1 (stereo not given)	.	?	.	?
O=C(NC1CCN(Cc2ccccc2)CC1)c1cccc(NS(=O)(=O)c2ccc(Br)cc2)c1	11µM	/	.	/
O=C(COC(=O)c1cccc2c1C(=O)c1ccccc1C2=O)NC1CCCCC1	?	?	.	?
CCCCN(C(=O)c1cccc2c(=O)c(C)c(-c3ccccc3)oc12)c1ccccc1	?	4.1µM	.	?
COc1ccc(CNC(=O)CN2C(=O)C3CCCN3c3ncc(Cl)cc32)cc1 (stereo not given)	?	/	.	?
SMILES	HCV inh	Pf growth 96h	AMA1 RON2 block	Pf growth 48h
COCCOC(=O)c1[nH]c2c(c1C)C(=O)CC(c1cc(OC)ccc1OC)C2 (stereo not given)	?	?	.	.
CCC(c1nnnn1Cc1ccco1)N1CCN(c2cc(Cl)ccc2C)CC1 (stereo not given)	?	1.5µM	.	?
CNc1nc(N)c([N+](=O)[O-])c(Nc2cccc(Cl)c2)n1	8.9µM	.	.	.
O=C(N/N=C/c1ccccc1F)c1cc2c(ccc3ccccc32)o1	.	.	.	.
NS(=O)(=O)c1ccc(CCNS(=O)(=O)Cc2ccc(Cl)cc2)cc1	.	13µM	.	.
O=C(C(=O)N1CCN(c2ccc(F)cc2)CC1)c1cn(CC(=O)N2CCOCC2)c2ccccc12	.	13µM	.	.
Cn1cc(CN2CCC(C(=O)NC(c3ccc(-c4ccccc4)cc3)c3cnccn3)CC2)c2ccccc21 (stereo not given)	/	/	.	/
O=C(Cn1cnc2ccccc2c1=O)NCc1cccs1	.	.	.	.
COc1ccc(CNC(=O)COC(=O)c2n[nH]c3ccccc23)cc1OC	10µM	?	.	?
N#Cc1c(C(F)(F)F)cc(-c2ccc(Cl)c(Cl)c2)nc1SCCN1CCOCC1	/	2.3µM	.	?
CN(c1ccc(C(=O)O)cc1)S(=O)(=O)c1ccccc1	.	9.3µM	.	.
O=C(CNCC1CCCCC1)Nc1ccc(N2CCCCC2)cc1	/	.	/	.
CCCCCc1cc(=O)oc2c(C(CCN3CCCCC3)c3cc(OC)c(OC)c(OC)c3)c(OC)cc(OC)c12 (stereo not given)	?	2.33µM	.	5.22µM
Cc1noc(C)c1COc1cccc(C(=O)OC(C)C#N)c1 (stereo not given)	.	.	.	?
CNC(=S)N1CCN=C1Nc1nc(C)cc(C)n1	.	?	.	.
N=c1c2c(-c3ccccc3)c(-c3ccccc3)n(Cc3ccco3)c2ncn1CCO	12.6µM	.	.	?
CCN(CC)c1nc2ccccc2c(N)c1-c1ccccc1	?	.	.	15µM
COc1ccc(CN2CCC[C@]3(N[C@H](c4ccc(C(F)(F)F)cc4)[C@@H]4C(=O)N(C)C(=O)[C@@H]43)C2=O)cc1	/	/	.	/
O=C(CCc1nc2ccccc2[nH]1)N1CCN(C(=O)c2ccco2)CC1	.[8.37 µM]	?	.	.
CN(CCOc1ccccc1)C(=O)c1cc(S(=O)(=O)N2CCOCC2)ccc1Cl	?	.	.	?
CCOC(=O)C1CCN(c2c(Nc3ccc(C)c(C)c3)c(=O)c2=O)CC1	.	?	.	?
Cc1ccc(NC(=S)N(C)C)cc1C	.	.	.	.
CC(C)(C)CC(=O)NC(=S)NCCc1ccccc1	.	11.7µM	.	.
CCn1cc(C(=O)N[C@@H](CCSC)C(=O)NCCCOC)c(=O)c2cc3c(cc21)OCO3	.	.	.	?
Cc1ccc(-c2csc(N3CCN(c4ccc5nc(-c6ccncc6)n(CCN6CCCCC6)c5c4)CC3)n2)cc1	?	?	.	1.47µM
SMILES	HCV inh	Pf growth 96h	AMA1 RON2 block	Pf growth 48h
CCCC(=O)N/C(N)=N/c1nc(C)c2cc(C)ccc2n1	6.3µM	2.6µM	.	2.6µM
CC1(C)C2CC[C@]3(C)C(CC=C4[C@@H]5C[C@@](C)(CO)[C@@H](O)C[C@]56C[C@@H](OC6=O)[C@]43C)[C@@]2(C)CC[C@@H]1O (stereo not given in full)	1.26µM	/	.	/
O=C(NC1CC1)c1cccc2c1C(=O)c1ccc(N3CCC(Cc4ccccc4)CC3)cc1S2(=O)=O	10µM	/	.	/
Cc1csc(NC(=O)C2CCCN(S(=O)(=O)c3cnc[nH]3)C2)n1 (stereo not given)	.	12µM	.	/
O=C1CC(c2cccs2)c2ccc3ccccc3c2N1 (stereo not given)	.	.	.	.
CC(=O)c1c(C)[nH]c(C(=O)Nc2cccc(S(=O)(=O)N3CCCC3)c2)c1C	?	/	.	/
CN1CCN(C(=O)C(=O)c2cn(CC(=O)N3CCOCC3)c3ccccc23)CC1	/	/	.	/

High-throughput results from PubChem.
